# Results from ChEMBL document CHEMBL3988442, “University of Dundee, Small-Polar-MMV Screening Library” (2021).
# Molecular target: AMP-activated protein kinase, AMPK (Homo sapiens) (UniProt P54646+O43741+P54619+Q9UGJ0+Q9Y478+Q13131+Q9UGI9)
# Assay: AMP-dependent Kinase enzyme assay. An in vitro enzyme assay that detects ADP turnover that is directly proportional to AMPK activity. This uses naive AMPK that is activated during the assay with MK-8722
# Format: functional
# Parameters: scale not given: direction of the effect not stated beside the values
# Conditions: 30 µM
row,SMILES,Percent Effect
1,CN1CCCC(c2cccc(-c3ccccc3F)n2)C1 (stereo not given),16.2%
2,CC(C)c1ccccc1NC(=O)N1C[C@@H]2CC[C@H](C1)N(C)C2=O,-7.67%
3,O=c1[nH]nc(CNCc2ccc(OC34CCCN(CC3)C4)cc2)[nH]1 (stereo not given),-7.25%
4,COc1cc(Br)c(S(=O)(=O)NC(=O)C(C)OC)cc1OC (stereo not given),-6.43%
5,CN(CC(=O)NC(C)(C)C)Cc1cccc2c1OCCO2,-9.42%
6,O=C(Cc1c(F)cccc1Cl)Nc1cccc(N2CCCC2)c1,-5.51%
7,N#Cc1ccc(CN(CCF)Cc2cccc(F)c2)cc1,-7.25%
8,Cc1noc(C)c1CC(=O)N1CCCC(Cn2ccnc2C)C1 (stereo not given),-4.07%
9,CC(c1nccs1)N(C)S(=O)(=O)NCc1ccccc1 (stereo not given),-1.57%
10,CN(Cc1ccoc1)C(=O)C1CCN(C(=O)C2CCCC2)CC1,-3.16%
11,COC(=O)c1occc1Cn1cc(Br)cn1,-0.99%
12,Cc1ccccc1C(CC(=O)N1CCc2sccc2C1)NC(N)=O (stereo not given),11.7%
13,CN([C@@H]1CC[C@@H](N2CCCC2)[C@@H]1O)S(=O)(=O)c1ccccc1,-6.19%
14,Cc1ccccc1[C@@H]1CN(CCCS(=O)(=O)N(C)C)C[C@H]1C(=O)O,-1.92%
15,CCOCCC(=O)Nc1cccc(Cl)c1C(N)=O,1.82%
16,N#CC1COCCN1C(=O)c1ccc2[nH]ccc2c1 (stereo not given),7.92%
17,CS(=O)(=O)c1ccc(Cl)c(NC(=O)NCCC2=CCCCC2)c1,3.49%
18,Cc1ccc(C2(O)CCN(C(=O)CCn3c(C)cccc3=O)CC2)nc1,-22.2%
19,CC(C)n1ccc(C(=O)OCC2CC(=O)N(Cc3ccccc3)C2)n1 (stereo not given),7.89%
20,CSc1ccc(C)c(C(=O)Nc2c(C(N)=O)n[nH]c2C)c1,3.27%

row,SMILES,Percent Effect
1,Cc1ncc(CNC(=O)NCc2c(F)cccc2OC(F)F)s1,6.42%
2,CC(C)c1nc(C2CCCN2CCc2ccccn2)no1 (stereo not given),20.7%
3,CC(C)(C)Oc1ccc(NCC(=O)NCc2ccco2)cc1,9.8%
4,CC(C)c1cc(C2CCN(C(=O)Cn3cnc4ccccc43)CC2)[nH]n1,10.5%
5,COc1cc(C(=O)O)cc(I)c1OCC(=O)NCCc1ccccc1,11.9%
6,Cc1ccnc2c1NC(=O)CN2C(=O)CCc1cccs1,-0.535%
7,Cc1cc(NCCc2cnccn2)nc(-c2ccccc2O)n1,19.4%
8,c1cncc(OC2CCN(CCn3cc4ccccc4n3)CC2)c1,13.1%
9,Cc1nn(C)c(C)c1C1CCCN1C(=O)c1ccc(C(N)=O)s1 (stereo not given),-0.19%
10,O=C(NCc1nc[nH]n1)c1cc(COc2cccc(F)c2)[nH]n1,2.9%
11,Cc1nc(CN2CCN(CC(O)CN3CCOCC3)CC2)oc1C (stereo not given),-2.09%
12,COc1c(CNCC(=O)N2CCN(C)CC2)c(C(C)C)nn1C,-12.4%
13,COc1ccc(OCc2nc3cc4c(cc3c(=O)o2)OCCCO4)cc1,-6.13%
14,Cc1nccn1CCN(C)C(=O)c1cn(CC2CCCCC2)nn1,9.45%
15,Cc1c(NC(=O)NCCO)cccc1OC1CCCC1,-2.68%
16,CC(C)C(NC(=O)C1CCCC1)c1cc(O)nc(-c2cccnc2)n1 (stereo not given),0.00151%
17,Cc1ncc2c(n1)CN(Cc1nc(-c3ccco3)oc1C)CC2,-38.3%
18,CN1CCCN(C[C@@H]2CN(c3nc(C(N)=O)cs3)C[C@@H]2CO)CC1,-0.955%
19,COc1cccc2ccc(N3CCC(O)(C(=O)O)CC3)nc12,1.15%
20,Cc1nc(C)n(CC2CCCN2c2ncnc3sc(C)c(C)c23)n1 (stereo not given),-3.96%
